# The source made the active and inactive calls. How the source made its calls: active means hit-call score of the fitted dose curve at least 0.9, where 1 is the maximum; inactive means score below 0.9.
# Key:
# Settings in all cases: mRNA level, 48 h; actives raise or lower the signal
# [1] = read-out: cysteine-aspartic acid protease (CASP8), CASP8 (gene 841); test: LTEA_HepaRG_CASP8: Life Technologies and Expression Analysis (LTEA) Assay for cysteine-aspartic acid protease (CASP8) using HepaRG (AID 2283480)
# How it was run: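 qRT-PCR readout of CASP8 mRNA, normalized to three housekeeping genes, after 48 h chemical exposure of HepaRG cells; 8-point half-log series, top 100 uM, 0.5% DMSO vehicle. Bidirectional curve fitting against DMSO baseline.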
# [2] = read-out: Cytochrome P450 (CYP2B6), CYP2B6 (gene 1555); test: LTEA_HepaRG_CYP2B6: Life Technologies and Expression Analysis (LTEA) Assay for Cytochrome P450 (CYP2B6) using HepaRG (AID 2283481)
# How it was run: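 Differentiated HepaRG cells, serum-free induction medium, exposed 48 h in duplicate to 8-point half-log concentrations from 100 uM in 0.5% DMSO. CYP2B6 mRNA by qRT-PCR, normalized to ACTB, GAPDH, POLR2A; bidirectional fit versus DMSO.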
# [3] = read-out: Cytochrome P450 2C19 (Homo sapiens) (UniProt P33261); test: LTEA_HepaRG_CYP2C19: Life Technologies and Expression Analysis (LTEA) Assay for CYP2C19 using HepaRG (AID 2283482)
# How it was run: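 Differentiated human HepaRG cells were exposed for 48 h in serum-free induction medium to 8 concentrations (top 100 uM, half-log steps, 0.5% DMSO). CYP2C19 mRNA was measured by qRT-PCR, normalized to ACTB/GAPDH/POLR2A, and fitted bidirectionally against DMSO.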
# CYP2C8 (gene 1558) = test: LTEA_HepaRG_CYP2C8: Life Technologies and Expression Analysis (LTEA) Assay for CYP2C8 using HepaRG (AID 2283483)
# How it was run: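 HepaRG (human liver line), 48 h chemical exposure, 8-pt half-log series from 100 uM, 0.5% DMSO vehicle. Readout: CYP2C8 transcript by qRT-PCR, housekeeping-normalized. Bidirectional fit vs DMSO baseline.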
# CYP2C9 (gene 1559) = test: LTEA_HepaRG_CYP2C9: Life Technologies and Expression Analysis (LTEA) Assay for CYP2C9 using HepaRG (AID 2283484)
# How it was run: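 HepaRG, 48 h dosing, 8-pt half-log series, top 100 uM, 0.5% DMSO vehicle. Read-out: CYP2C9 transcript by TaqMan qRT-PCR, housekeeping-normalized (ACTB/GAPDH/POLR2A). Gain or loss fitted vs DMSO baseline.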
# CYP2E1 (gene 1571) = test: LTEA_HepaRG_CYP2E1: Life Technologies and Expression Analysis (LTEA) Assay for CYP2E1 using HepaRG (AID 2283485)
# How it was run: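 Readout is qRT-PCR of CYP2E1 mRNA, normalized to three housekeeping genes and fitted bidirectionally against 0.5% DMSO. HepaRG cells were dosed 48 h at eight concentrations, highest 100 uM with half-log dilutions.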
# CYP4A11 (gene 1579) = test: LTEA_HepaRG_CYP4A11: Life Technologies and Expression Analysis (LTEA) Assay for CYP4A11 using HepaRG (AID 2283486)
# How it was run: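 Differentiated HepaRG cells, serum-free induction medium, exposed 48 h in duplicate to 8-point half-log series from 100 uM in 0.5% DMSO. CYP4A11 mRNA measured by qRT-PCR, normalized to ACTB, GAPDH, POLR2A; bidirectional fit versus DMSO.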
# [4] = read-out: Cytochrome P450 3A4 (Homo sapiens) (UniProt P08684); test: LTEA_HepaRG_CYP3A4: Life Technologies and Expression Analysis (LTEA) Assay for CYP3A4 using HepaRG (AID 2283487)
# How it was run: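 HepaRG, 48 h exposure, 8-pt CRC from 100 uM (half-log), 0.5% DMSO, duplicates; serum-free induction medium. Readout: CYP3A4 mRNA, qRT-PCR, ACTB/GAPDH/POLR2A normalization. Bidirectional fit vs DMSO.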
# [5] = read-out: DNA damage-inducible transcript 3 (DDIT3), DDIT3 (gene 1649); test: LTEA_HepaRG_DDIT3: Life Technologies and Expression Analysis (LTEA) Assay for DNA damage-inducible transcript 3 (DDIT3) using HepaRG (AID 2283488)
# How it was run: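 Cells are human HepaRG liver cells treated for 48 h with eight half-log concentrations up to 100 uM in 0.5% DMSO. Transcript levels come from qRT-PCR normalized to three housekeeping genes, with activity fitted in both directions relative to vehicle.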
# [6] = read-out: Pro-epidermal growth factor (Homo sapiens) (UniProt P01133); test: LTEA_HepaRG_EGF: Life Technologies and Expression Analysis (LTEA) Assay for Epidermal growth factor (EGF) using HepaRG (AID 2283489)
# How it was run: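 Differentiated human HepaRG cells, plated 48 h then switched to serum-free induction medium, were exposed for 48 h to test chemicals (8-point half-log series, top 100 uM, 0.5% DMSO). EGF mRNA was quantified by qRT-PCR, normalized to ACTB, GAPDH, POLR2A.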
# [7] = read-out: Early growth response protein 1 (EGR1) transcription factor, EGR1 (gene 1958); test: LTEA_HepaRG_EGR1: Life Technologies and Expression Analysis (LTEA) Assay for Early growth response protein 1 (EGR1) transcription factor using HepaRG (AID 2283490)
# How it was run: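 HepaRG, 48 h exposure, 8-pt half-log series from 100 uM, 0.5% DMSO vehicle; EGR1 transcript by TaqMan qRT-PCR (Fluidigm array), housekeeping-normalized; bidirectional fit relative to DMSO baseline.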
# [8] = read-out: Ezrin (EZR), EZR (gene 7430); test: LTEA_HepaRG_EZR: Life Technologies and Expression Analysis (LTEA) Assay for Ezrin (EZR) using HepaRG (AID 2283491)
# How it was run: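 Read-out is EZR transcript level by qRT-PCR, normalized to three housekeeping genes and fitted bidirectionally against the DMSO control. Human HepaRG cells received test chemicals for 48 h at eight half-log concentrations up to 100 uM in 0.5% DMSO.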
# [9] = read-out: Cytochrome P450 3A7 (Homo sapiens) (UniProt P24462); test: LTEA_HepaRG_CYP3A7: Life Technologies and Expression Analysis (LTEA) Assay for CYP3A7 using HepaRG (AID 2283492)
# How it was run: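 HepaRG cells plated 48 h, then dosed in serum-free induction medium for 48 h at 8 concentrations (top 100 uM, half-log steps, 0.5% DMSO). CYP3A7 mRNA by qRT-PCR, normalised to ACTB/GAPDH/POLR2A; bidirectional fit versus DMSO.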
# CYP3A5 (gene 1577) = test: LTEA_HepaRG_CYP3A5: Life Technologies and Expression Analysis (LTEA) Assay for CYP3A5 using HepaRG (AID 2283493)
# How it was run: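 Human HepaRG hepatic cells receive 48 h chemical treatment at eight concentrations (half-log steps from 100 uM) in 0.5% DMSO. Expression of CYP3A5 is quantified by Fluidigm qRT-PCR and normalized to three reference genes.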
# [10] = read-out: Cytochrome P450 4A22 (Homo sapiens) (UniProt Q5TCH4); test: LTEA_HepaRG_CYP4A22: Life Technologies and Expression Analysis (LTEA) Assay for Cytochrome P450 4A22 (CYP4A22) using HepaRG (AID 2283495)
# How it was run: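 qRT-PCR of CYP4A22 mRNA (Fluidigm TaqMan, normalized to three housekeeping genes) after 48 h chemical exposure of HepaRG cells; 8-point half-log series, top 100 uM, 0.5% DMSO vehicle. Bidirectional curve fitting vs DMSO baseline.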
# [11] = read-out: Cytochrome P450 7A1 (Homo sapiens) (UniProt P22680); test: LTEA_HepaRG_CYP7A1: Life Technologies and Expression Analysis (LTEA) Assay for Cytochrome P450 7A1 (CYP7A1) using HepaRG (AID 2283496)
# How it was run: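 HepaRG, 48 h exposure, 8-pt half-log series from 100 uM, 0.5% DMSO vehicle, duplicates. Readout: TaqMan qRT-PCR mRNA vs three housekeeping genes; bidirectional curve fit against DMSO baseline.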
# [12] = read-out: Glutathione S-Transferase (GSTA2), GSTA2 (gene 2939); test: LTEA_HepaRG_GSTA2: Life Technologies and Expression Analysis (LTEA) Assay for Glutathione S-Transferase (GSTA2) using HepaRG (AID 2283497)
# How it was run: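 qRT-PCR readout of GSTA2 transcript, normalized to three housekeeping genes, fitted bidirectionally against 0.5% DMSO baseline. Differentiated HepaRG cells received compound for 48 h at 8 concentrations (top 100 uM, half-log steps).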
# [13] = read-out: Glutamate-cysteine ligase catalytic (GCLC), GCLC (gene 2729); test: LTEA_HepaRG_GCLC: Life Technologies and Expression Analysis (LTEA) Assay for Glutamate-cysteine ligase catalytic (GCLC) using HepaRG (AID 2283498)
# How it was run: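 HepaRG, 48 h exposure, 8-pt half-log series from 100 uM, 0.5% DMSO vehicle; TaqMan qRT-PCR for GCLC mRNA, housekeeping-normalized; bidirectional curve fit vs DMSO baseline.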
# [14] = read-out: growth arrest and DNA damage 45 (GADD45G), GADD45G (gene 10912); test: LTEA_HepaRG_GADD45G: Life Technologies and Expression Analysis (LTEA) Assay for growth arrest and DNA damage 45 (GADD45G) using HepaRG (AID 2283499)
# How it was run: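 Differentiated human HepaRG cells in serum-free induction medium were exposed for 48 h to 8 half-log concentrations up to 100 uM in 0.5% DMSO, in duplicate. GADD45G mRNA was measured by TaqMan qRT-PCR, normalised to ACTB, GAPDH and POLR2A, and fitted bidirectionally against DMSO.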
# [15] = read-out: Glutamate-cysteine ligase regulatory (GCLM), GCLM (gene 2730); test: LTEA_HepaRG_GCLM: Life Technologies and Expression Analysis (LTEA) Assay for Glutamate-cysteine ligase regulatory (GCLM) using HepaRG (AID 2283500)
# How it was run: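 Endpoint is GCLM transcript level by qRT-PCR, normalized to three housekeeping genes, after 48 h chemical exposure of human HepaRG cells (0.5% DMSO vehicle, top 100 uM, half-log dilutions). Fitting was bidirectional relative to DMSO.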
# Chain of Cytochrome P450 2C19 (Homo sapiens) (P33261 whole entry, looked up): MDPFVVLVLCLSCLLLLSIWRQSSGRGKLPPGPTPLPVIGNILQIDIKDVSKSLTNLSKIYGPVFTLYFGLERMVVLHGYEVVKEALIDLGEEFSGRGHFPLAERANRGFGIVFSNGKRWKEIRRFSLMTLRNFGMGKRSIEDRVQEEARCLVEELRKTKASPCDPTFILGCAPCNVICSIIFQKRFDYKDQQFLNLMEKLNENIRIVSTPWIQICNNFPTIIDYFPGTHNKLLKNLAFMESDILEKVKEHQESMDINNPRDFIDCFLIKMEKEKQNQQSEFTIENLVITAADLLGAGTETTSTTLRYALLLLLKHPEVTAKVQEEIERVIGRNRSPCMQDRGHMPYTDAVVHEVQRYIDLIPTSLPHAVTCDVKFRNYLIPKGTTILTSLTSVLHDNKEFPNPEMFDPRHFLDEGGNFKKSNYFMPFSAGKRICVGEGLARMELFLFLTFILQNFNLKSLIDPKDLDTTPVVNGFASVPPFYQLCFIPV
# Chain of Cytochrome P450 3A4 (Homo sapiens) (P08684 whole entry, looked up): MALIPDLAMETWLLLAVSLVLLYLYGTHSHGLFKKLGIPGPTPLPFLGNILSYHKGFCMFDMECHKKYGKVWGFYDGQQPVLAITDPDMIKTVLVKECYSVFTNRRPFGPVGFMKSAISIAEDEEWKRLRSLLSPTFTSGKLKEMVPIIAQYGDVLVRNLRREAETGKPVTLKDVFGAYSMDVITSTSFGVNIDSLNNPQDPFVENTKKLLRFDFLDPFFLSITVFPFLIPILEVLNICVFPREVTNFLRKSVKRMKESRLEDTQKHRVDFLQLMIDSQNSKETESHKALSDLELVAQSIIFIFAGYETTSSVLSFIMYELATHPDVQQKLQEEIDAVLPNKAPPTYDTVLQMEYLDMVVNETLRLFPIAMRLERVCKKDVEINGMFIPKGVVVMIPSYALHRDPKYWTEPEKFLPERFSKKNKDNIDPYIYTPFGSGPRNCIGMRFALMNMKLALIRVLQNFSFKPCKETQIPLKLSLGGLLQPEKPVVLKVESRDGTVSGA
# Chain of Cytochrome P450 3A7 (Homo sapiens) (P24462 whole entry, looked up): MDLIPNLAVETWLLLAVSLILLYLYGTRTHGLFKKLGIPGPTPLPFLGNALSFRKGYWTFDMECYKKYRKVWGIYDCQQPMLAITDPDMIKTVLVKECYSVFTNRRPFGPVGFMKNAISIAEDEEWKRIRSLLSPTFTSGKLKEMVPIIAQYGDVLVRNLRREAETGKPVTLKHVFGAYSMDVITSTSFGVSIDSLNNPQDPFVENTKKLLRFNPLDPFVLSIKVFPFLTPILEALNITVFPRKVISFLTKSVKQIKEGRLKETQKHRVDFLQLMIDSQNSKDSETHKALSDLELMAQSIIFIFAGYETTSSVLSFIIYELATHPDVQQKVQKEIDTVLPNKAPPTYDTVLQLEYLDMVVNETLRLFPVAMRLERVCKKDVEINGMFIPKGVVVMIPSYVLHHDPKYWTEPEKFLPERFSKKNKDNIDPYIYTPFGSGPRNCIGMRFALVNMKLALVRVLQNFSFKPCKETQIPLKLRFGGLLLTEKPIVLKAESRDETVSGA
smiles,measurement,setting,value
O=C(CCl)c1ccccc1,outcome,[1],inactive
same,AC50,[2],50 µM (active)
same,outcome,[3],inactive
same,outcome,CYP2C8 (gene 1558),inactive
same,outcome,CYP2C9 (gene 1559),inactive
same,outcome,CYP2E1 (gene 1571),inactive
same,outcome,CYP4A11 (gene 1579),inactive
same,outcome,[4],inactive
same,outcome,[5],inactive
same,outcome,[6],inactive
same,outcome,[7],inactive
same,outcome,[8],inactive
same,outcome,[9],inactive
same,outcome,CYP3A5 (gene 1577),inactive
same,outcome,[10],inactive
same,outcome,[11],inactive
same,outcome,[12],inactive
same,outcome,[13],inactive
same,outcome,[14],inactive
same,outcome,[15],inactive
N#CCCCCC#N,outcome,[1],inactive
same,AC50,[2],50 µM (active)
same,outcome,[3],inactive
same,outcome,CYP2C8 (gene 1558),inactive
same,outcome,CYP2C9 (gene 1559),inactive
same,outcome,CYP2E1 (gene 1571),inactive
same,outcome,CYP4A11 (gene 1579),inactive
same,outcome,[4],inactive
same,outcome,[5],inactive
same,outcome,[6],inactive
same,outcome,[7],inactive
same,outcome,[8],inactive
same,outcome,[9],inactive
same,outcome,CYP3A5 (gene 1577),inactive
same,outcome,[10],inactive
same,outcome,[11],inactive
same,outcome,[12],inactive
same,outcome,[13],inactive
same,outcome,[14],inactive
same,outcome,[15],inactive
O=[N+]([O-])c1ccc(Cl)cc1,outcome,[1],inactive
same,outcome,[2],inactive
same,outcome,[3],inactive
same,outcome,CYP2C8 (gene 1558),inactive
same,outcome,CYP2C9 (gene 1559),inactive
same,outcome,CYP2E1 (gene 1571),inactive
same,outcome,CYP4A11 (gene 1579),inactive
same,outcome,[4],inactive
same,outcome,[5],inactive
same,outcome,[6],inactive
same,outcome,[7],inactive
same,outcome,[8],inactive
same,outcome,[9],inactive
same,outcome,CYP3A5 (gene 1577),inactive
same,outcome,[10],inactive
same,outcome,[11],inactive
same,outcome,[12],inactive
same,outcome,[13],inactive
same,outcome,[14],inactive
same,outcome,[15],inactive

# Source: PubChem BioAssay (EPA / NIEHS)
